From PubChem BioAssay (Tox21)
Inconclusive results are not listed. The source made the active and inactive calls. Unless noted, calls follow the shape of the dose curve; as a rule, active = well fitted curve in the direction sought with a large enough effect in the repeat runs; inconclusive = weak or mixed curves; inactive = no such curve, though single readings can be large; an effect the other way counts as inactive or inconclusive.

Assays:
[1] = qHTS assay to identify small molecule antagonists of the vitamin D receptor (VDR) signaling pathway - cell viability counter screen (AID 743225); also: nearly all actives have a fitted effect of over 50% in size
Procedure, shortened: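 HEK293T VDR-bla; cpd + 1a,25-(OH)2D3 3 nM final, 16 h 37C/5% CO2; B/G FRET substrate 2 h RT; then CellTiter-Glo 30 min RT, luminescence.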

[2] = qHTS assay to identify small molecule agonists of the NFkB signaling pathway (AID 1159509; active = well fitted curve in the direction sought with a large enough effect in the signal ratio in the repeat runs, not every such curve was filed as active; the % refers to the signal ratio; also: series mostly up to about 61 µM)
Procedure, shortened: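 Pathway activation was measured in ME-180 cells stably expressing beta-lactamase under NF-kB response element control. Substrate cleavage was read as the 460/530 nm emission shift after 5 hr compound incubation.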

[3] = qHTS assay to identify small molecule agonists of the NFkB signaling pathway - cell viability counter screen (AID 1159515; calls by dose curve; also: series mostly up to about 61 µM; nearly all actives have a fitted effect of over 55% in size)
Procedure, shortened: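 Counter screen run alongside the NFkB-bla agonist assay: ME-180 reporter cells exposed to compounds for 5 hr, then lysed with CellTiter-Glo in the same wells. Luminescence, read after 30 min, reflects viable cells.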

[4] = qHTS assay to identify small molecule agonists of the endoplasmic reticulum stress response signaling pathway (AID 1159516; active = well fitted activation curve with a large enough effect in the signal ratio in the repeat runs, not every such curve was filed as active; the % refers to the signal ratio)
Procedure, shortened: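 For this screen, HeLa cells stably carrying beta-lactamase under the ER stress response element received test compounds, positive controls or DMSO for 5 hr at 37 C; B/G FRET substrate was then added and dual-wavelength emission recorded.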

[5] = qHTS assay to identify small molecule agonists of the endoplasmic reticulum stress response signaling pathway - cell viability counter screen (AID 1159517; calls by dose curve; also: series mostly up to about 61 µM; nearly all actives have a fitted effect of over 50% in size)
Procedure, shortened: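 ESRE-bla HeLa cells (1,500/well) were plated overnight at 37 C and exposed to compounds for 5 hr. After the 2 hr beta-lactamase substrate read, CellTiter-Glo went into the same wells, and luminescence was read after 30 min at room temperature.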

[6] = qHTS assay to identify small molecule antagonists of the retinoid-related orphan receptor gamma (ROR-gamma) signaling pathway - cell viability counter screen (AID 1159520); also: nearly all actives have a fitted effect of over 50% in size
Procedure, shortened: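 Cytotoxicity was read from cellular ATP (CellTiter-Glo luminescence) after 16 hr at 37 C with 1 uM doxycycline induction. The inducer was added 2 hr after compound transfer to Tet-on ROR gamma CHO cells.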

[7] = target: Nuclear receptor ROR-gamma (Homo sapiens) (UniProt P51449); assay: qHTS assay to identify small molecule antagonists of the retinoid-related orphan receptor gamma (ROR-gamma) signaling pathway (AID 1159521;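 also: CHO cells with doxycycline inducible ROR-gamma driving an RORE luciferase reporter; top concentration of the series differs between compounds; nearly all actives have a fitted effect of over 50% in size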)
Procedure, shortened: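 Cells were plated, rested 4 h at 37 C, exposed to compounds for 2 h, then given 1 uM final doxycycline hyclate to induce RORγ expression. After 16 h, ONE-Glo luminescence from the ROR response element reporter was measured.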

[8] = qHTS assay to identify small molecule agonists of the AP-1 signaling pathway - cell viability counter screen (AID 1159525; calls by dose curve; also: nearly all actives have a fitted effect of over 55% in size)
Procedure, shortened: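 Intracellular ATP by Cell Titer Glo luminescence (30 min, RT) in the same ME-180 AP-1-bla wells after the 5 h compound exposure at 37 °C. Normalised to tetra n-octyl ammonium bromide and DMSO controls.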

[9] = qHTS assay to identify small molecule agonists of the AP-1 signaling pathway (AID 1159526; calls by dose curve)
[10] = target: Retinoic acid receptor RXR-alpha (Homo sapiens) (UniProt P19793); assay: qHTS assay to identify small molecule agonists of the RXR signaling pathway (AID 1159527; calls by dose curve; also: nearly all actives have a fitted effect of over 35% in size)
Sequence of Retinoic acid receptor RXR-alpha (Homo sapiens) (P19793 whole entry, looked up): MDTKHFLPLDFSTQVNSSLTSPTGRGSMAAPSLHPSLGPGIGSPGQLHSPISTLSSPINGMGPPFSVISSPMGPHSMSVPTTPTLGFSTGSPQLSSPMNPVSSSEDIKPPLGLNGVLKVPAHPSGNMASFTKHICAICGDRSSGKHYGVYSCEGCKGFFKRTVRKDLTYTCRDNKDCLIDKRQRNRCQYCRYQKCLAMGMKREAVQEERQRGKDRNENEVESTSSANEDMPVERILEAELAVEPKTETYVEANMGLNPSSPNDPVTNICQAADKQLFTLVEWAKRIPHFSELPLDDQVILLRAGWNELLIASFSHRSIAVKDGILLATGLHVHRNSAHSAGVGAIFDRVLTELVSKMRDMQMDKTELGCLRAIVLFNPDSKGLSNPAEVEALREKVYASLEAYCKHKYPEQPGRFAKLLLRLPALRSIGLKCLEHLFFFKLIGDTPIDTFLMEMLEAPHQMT
Procedure, shortened: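 Cells plated at 2,000/well, rested 5 hr at 37 C, pin-dosed with DMSO compound solutions, incubated 16 hr, then loaded with B/G FRET substrate for 2 hr at RT before dual-emission fluorescence reading.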

[11] = qHTS assay to identify small molecule agonists of the RXR signaling pathway - cell viability counter screen (AID 1159529)
Procedure, shortened: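 Steps: seed RXR-alpha-UAS-bla HEK 293T cells in assay medium containing 2% charcoal-stripped FBS; incubate 5 hr; add compounds in DMSO; incubate 16 hr at 37 C; after the bla read, add CellTiter-Glo and read luminescence at 30 min.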

[12] = qHTS assay to identify small molecule antagonists of the retinoid acid receptor (RAR) signaling pathway - cell viability counter screen (AID 1159551); also: nearly all actives have a fitted effect of over 35% in size
Procedure, shortened: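 Measured by luminescent ATP detection, viability reflects C3RL4 cells treated 6 h at 37 C with test chemicals in the presence of 1 uM (final) retinol.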

[13] = qHTS assay to identify small molecule antagonists of the retinoic acid receptor (RAR) signaling pathway (AID 1159552; also: nearly all actives have a fitted effect of over 50% in size)
Procedure, shortened: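 Retinol at 1 uM final stimulated RARE-luciferase expression in C3RL4 cells exposed to test compounds for 6 hr at 37 C. Reduced luminescence, read 30 min after detection reagent, indicated pathway antagonism.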

[14] = qHTS assay to identify small molecule agonists of the retinoic acid receptor (RAR) signaling pathway (AID 1159553)
Procedure, shortened: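 6 hr compound exposure (DMSO vehicle) of overnight-plated C3RL4 RARE-luc cells at 37 C; luminescence quantified after 30 min RT with luciferase reagent.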

[15] = qHTS assay to identify small molecule agonists of the vitamin D receptor (VDR) signaling pathway - cell viability counter screen (AID 743224)
Procedure, shortened: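 Counter screen for cytotoxicity: VDR-bla cells at 2,000 cells/well, 16 h compound exposure, then CellTiter-Glo luminescence after the beta-lactamase measurement.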

[16] = qHTS assay to identify small molecule antagonists of the estrogen related receptor (ERR) signaling pathway - cell viability counter screen (AID 1224818); also: series mostly up to about 46 µM
Procedure, shortened: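 Compounds dissolved in DMSO were applied to ERR cells seeded at 2,000 per well 6 h earlier. Cell viability followed 17.5 h later via 30-min CellTiter-Fluor fluorescence.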

[17] = qHTS assay to identify small molecule antagonists of the estrogen related receptor (ERR) signaling pathway (AID 1224819)
Procedure, shortened: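 Compounds dissolved in DMSO were pin-transferred onto ERR cells that had been plated 6 h earlier, and cells were then incubated 18 h at 37 C; signal was luciferase luminescence via One-Glo.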

[18] = qHTS assay to identify small molecule agonists of the estrogen related receptor (ERR) signaling pathway (AID 1224820)
Procedure, shortened: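 An ERR cell line provided by NTP was seeded at 2,000 cells per well and allowed to settle for 6 h before compounds in DMSO were added. After 18 h at 37 C, luciferase activity was measured by One-Glo luminescence.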

[19] = tested on: estrogen-related receptor alpha (ERRalpha) with PGC-1alpha coactivator, human; assay: qHTS assay to identify small molecule antagonists of the estrogen related receptor signaling pathway with the pleiotropic PPARgamma coactivator (PGC) (AID 1224821; calls by dose curve)
Procedure, shortened: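 A PGC/ERR cell line supplied by NTP is seeded, allowed 6 h at 37 C, and treated with test compounds in DMSO for 18 h. Signal is then measured as luciferase luminescence using One-Glo.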

[20] = qHTS assay to identify small molecule antagonists of the estrogen related receptor signaling pathway with the pleiotropic PPARgamma coactivator (PGC) cell viability counter screen (AID 1224822; also: series mostly up to about 46 µM)
Procedure, shortened: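 Counter screen for cell viability: PGC/ERR cells, 6 h pre-incubation after plating, 17.5 h compound exposure at 37 C, fluorescence from CellTiter-Fluor after 30 min.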

Measured: Potency

O=C1OC(=O)C2CCCCC12 (stereo not given)
inactive: [1] | [2] | [3] | [4] | [5] | [6] | [7] | [8] | [9] | [10] | [11] | [12] | [13] | [14]

CCCCNC(=O)NCCCC
inactive: [15] | [2] | [3] | [4] | [5] | [6] | [7] | [8] | [9] | [10] | [11] | [12] | [13]

CCOC(=O)C(=O)OCC
inactive: [15] | [1] | [2] | [3] | [4] | [5] | [6] | [7] | [8] | [9] | [10] | [11] | [12] | [13]

CC(=O)OCC(CCn1cnc2cnc(N)nc21)COC(C)=O
inactive: [15] | [2] | [3] | [4] | [5] | [6] | [7] | [8] | [9] | [10] | [11] | [12] | [13] | [16]

O=C1CCCC(=O)C1
inactive: [15] | [1] | [2] | [3] | [4] | [5] | [6] | [7] | [8] | [9] | [10] | [11] | [12] | [13] | [14]

CCCCC/C=C\CCC=O
inactive: [15] | [2] | [3] | [4] | [5] | [6] | [7] | [8] | [9] | [10] | [11] | [12] | [13]

NS(=O)(=O)c1ccc(C(=O)O)cc1
inactive: [15] | [1] | [2] | [3] | [4] | [5] | [6] | [7] | [8] | [9] | [10] | [11] | [12] | [13]

COCCCOCCCOC
inactive: [15] | [1] | [2] | [3] | [4] | [5] | [6] | [7] | [8] | [9] | [10] | [11] | [12] | [13]

CCO/C([O-])=N/c1c[n+](N2CCOCC2)no1
inactive: [15] | [2] | [3] | [4] | [5] | [6] | [7] | [8] | [9] | [10] | [11] | [12] | [13] | [16] | [17] | [18] | [19] | [20]

CCC=O
inactive: [15] | [1] | [2] | [3] | [4] | [5] | [6] | [7] | [8] | [9] | [10] | [11] | [12] | [13] | [14]

CCO[Si](CCC1CCC2OC2C1)(OCC)OCC (stereo not given)
inactive: [15] | [1] | [2] | [3] | [4] | [5] | [6] | [7] | [8] | [9] | [10] | [11] | [12] | [13] | [14]

NS(=O)(=O)c1ccccc1Cl
inactive: [15] | [2] | [3] | [4] | [5] | [6] | [7] | [8] | [9] | [10] | [11] | [12] | [13]

Cc1cc2c(cc1S(N)(=O)=O)S(=O)(=O)CCC2
inactive: [15] | [1] | [2] | [3] | [4] | [5] | [6] | [7] | [8] | [9] | [10] | [11] | [12] | [13]

CN1CC(=O)NC1=N
inactive: [15] | [1] | [2] | [3] | [4] | [5] | [6] | [7] | [8] | [9] | [10] | [11] | [12] | [13] | [14]

CCOC(=O)CCC(C)=O
inactive: [15] | [1] | [2] | [3] | [4] | [5] | [6] | [7] | [8] | [9] | [10] | [11] | [12] | [13]
